Some test systems named below: HCT-15 colon; HT29 colon; SNB-75 CNS; SNB-19 CNS; U251 CNS; PC-3 prostate; SK-MEL-5 melanoma; UACC-62 melanoma; LOX IMVI melanoma; SK-MEL-28 melanoma; SK-MEL-2 melanoma; SN12C renal; UO-31 renal; TK-10 renal; ACHN renal; CAKI-1 renal; A498 renal; MOLT-4 leukemia; CCRF-CEM leukemia.
Common to all, as to experiment: NCI-60 one-dose screen, 48 h (100 = growth as untreated, 0 = no growth, -100 = all killed)
Holding throughout (conditions): 10 µM unless noted

Experimental findings from PubChem BioAssay (NCI) are described below.

The structures appear in SMILES notation. The panel holds about 83,000 compounds, 20% with a hit somewhere; the sample as a whole holds those more often.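 The test compound was applied at a single concentration to cells in 96-well plates for 48 hours, and percent growth was recorded.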 Values without a mark were called inactive. Calls of active or inactive are those of the source. How the source made its calls: active means growth percent below 10; inactive means the rest.

Regarding `CC(=O)C1CCC(C)=CC1=O` (stereo not drawn), the growth was 99.4% with HCT-15 colon; 103% in the assay on HT29 colon; 81.5% in the assay with SNB-75 CNS; 101% with SNB-19 CNS; 97.4% in the assay on U251 CNS; 96.3% with PC-3 prostate. Also, the growth was 108% in the assay on SK-MEL-5 melanoma; 101% with UACC-62 melanoma; 94% with LOX IMVI melanoma; 103% in the assay with SK-MEL-28 melanoma; 94.3% in the assay on SK-MEL-2 melanoma; 99% with SN12C renal. Further, the growth is 80.3% in the assay with UO-31 renal; 97.7% with TK-10 renal; 98.4% with ACHN renal; 96.5% in the assay with CAKI-1 renal; 87.6% in the assay with A498 renal; 88.3% in the assay on MOLT-4 leukemia.

As to `CCn1cc(C(=O)O)c(=O)c2cc(F)c(N3CCN(S(=O)(=O)c4c(C)cc(C)cc4C)CC3)cc21`, the growth with HCT-15 colon was 71.5%; in the assay on HT29 colon it was 94.8%; in the assay on SNB-75 CNS it was 70.8%; in the assay on SNB-19 CNS it was 89.9%; with U251 CNS it was 83.3%; in the assay with PC-3 prostate, 61.4%. In addition, the growth was 79.5% in the assay on SK-MEL-5 melanoma; 75.9% in the assay with UACC-62 melanoma; 61.3% in the assay with LOX IMVI melanoma; 91.7% in the assay on SK-MEL-28 melanoma; 88.7% in the assay on SK-MEL-2 melanoma; 88.5% with SN12C renal. Moreover, the growth in the assay with UO-31 renal is 33.1%; in the assay with TK-10 renal it was 97.5%; with ACHN renal, 75.8%; in the assay on CAKI-1 renal, 89.5%; in the assay with A498 renal, 78.9%; with MOLT-4 leukemia it was 75.9%.

For `CCc1cccc(C)c1NC(=O)c1sc2nc3c(cc2c1N)C(=O)CCC3`, the growth was 32.8% in the assay with HCT-15 colon; 6.1% (active) in the assay on HT29 colon; -2.83% (active) in the assay with SNB-75 CNS; 67.9% with SNB-19 CNS; 2.81% (active) in the assay on U251 CNS; 23.3% with PC-3 prostate. The growth in the assay with SK-MEL-5 melanoma was 17%; with UACC-62 melanoma, 46.5%; in the assay on LOX IMVI melanoma it was 37.9%; with SK-MEL-28 melanoma, 42.9%; with SK-MEL-2 melanoma it was 27.5%; in the assay on SN12C renal, 51.5%. The growth with UO-31 renal was 50.1%; in the assay with TK-10 renal, 51.5%; in the assay on ACHN renal it was 51.9%; in the assay on CAKI-1 renal, 45.8%; with A498 renal, -9.18% (active); in the assay on MOLT-4 leukemia, 18%.

In the case of `CCN(Cc1ccc(CN(CC)C(=O)C(Cl)(Cl)Cl)cc1)C(=O)C(Cl)(Cl)Cl`, the growth was 94.2% in the assay on HCT-15 colon; 77.5% with HT29 colon; 87.7% in the assay on SNB-75 CNS; 106% with SNB-19 CNS; 91.6% with U251 CNS; 64.9% in the assay with PC-3 prostate. Further, the growth was 71.2% with SK-MEL-5 melanoma; 82.7% in the assay on UACC-62 melanoma; 78.3% in the assay with LOX IMVI melanoma; 96.2% in the assay on SK-MEL-28 melanoma; 89% in the assay with SK-MEL-2 melanoma; 97.8% in the assay with SN12C renal. Also, the growth with UO-31 renal was 78.7%; in the assay on TK-10 renal, 96.1%; in the assay on ACHN renal it was 91.1%; with CAKI-1 renal, 72%; with A498 renal, 82.6%; in the assay with MOLT-4 leukemia, 29.9%.

Turning to `COc1ccc(-c2nnc(COc3ccc(NS(=O)(=O)c4ccc(OC)cc4)cc3F)o2)cc1`, the growth in the assay on HCT-15 colon is 85.1%; in the assay on HT29 colon, 91.1%; with SNB-75 CNS, 77.4%; with SNB-19 CNS it was 84%; in the assay with U251 CNS it was 82.2%; in the assay with PC-3 prostate, 56.3%. In addition, the growth in the assay on SK-MEL-5 melanoma was 43.9%; in the assay on UACC-62 melanoma it was 64.8%; in the assay with LOX IMVI melanoma, 86.3%; in the assay on SK-MEL-28 melanoma it was 97%; in the assay on SK-MEL-2 melanoma it was 68.2%; in the assay on SN12C renal it was 89.8%. Moreover, the growth with UO-31 renal was 51.1%; with TK-10 renal, 80.9%; in the assay on ACHN renal, 72.1%; with CAKI-1 renal it was 64.1%; with A498 renal, 59.2%; with MOLT-4 leukemia, 60%.

`CCCC(C(=O)OCC)C(C)OC(=O)OCC` (stereo not drawn): the growth with HCT-15 colon is 99.9%; in the assay with HT29 colon, 104%; with SNB-75 CNS, 79%; in the assay with SNB-19 CNS it was 106%; with U251 CNS, 102%; with PC-3 prostate it was 102%. Further, the growth with SK-MEL-5 melanoma is 103%; in the assay with UACC-62 melanoma, 103%; in the assay with LOX IMVI melanoma it was 99.1%; with SK-MEL-28 melanoma, 107%; in the assay on SK-MEL-2 melanoma it was 94.7%; with SN12C renal it was 101%. Besides, the growth is 80.1% in the assay on UO-31 renal; 98% with TK-10 renal; 107% with ACHN renal; 96.3% in the assay on CAKI-1 renal; 118% in the assay on A498 renal; 89.8% in the assay with MOLT-4 leukemia.

On to `COc1ccc(-n2cnc3c(sc4ncc(Cl)cc43)c2=O)cc1`, for which the growth in the assay with HCT-15 colon is 101%; in the assay with HT29 colon, 79.3%; in the assay on SNB-75 CNS, 90.3%; in the assay with SNB-19 CNS, 108%; with U251 CNS, 74.7%; in the assay with PC-3 prostate, 83.1%. Moreover, the growth is 99.1% in the assay on SK-MEL-5 melanoma; 109% in the assay with UACC-62 melanoma; 58% in the assay with LOX IMVI melanoma; 102% with SK-MEL-28 melanoma; 120% in the assay on SK-MEL-2 melanoma; 101% in the assay with SN12C renal. For the same molecule, the growth in the assay with UO-31 renal is 5.62% (active); in the assay with TK-10 renal, 89.9%; in the assay with ACHN renal, 82.1%; in the assay on CAKI-1 renal, 86.6%; in the assay on A498 renal, 76.8%; in the assay on MOLT-4 leukemia, 96.6%.

Consider `CC[C@H](C)[C@@H]1NC(=O)[C@H]([C@@H](C)O)NC(=O)C(Cc2ccccc2)NC(=O)[C@@H]2CCCN2C(=O)C(C(C)C)NC(=O)C(Cc2ccccc2)NC(=O)CNC(=O)[C@@H]2CCCN2C1=O` (stereo partly drawn), for which the growth in the assay with HCT-15 colon was 77.2%; in the assay on HT29 colon it was 76.2%; in the assay on SNB-75 CNS it was 54.3%; with SNB-19 CNS it was 73.6%; in the assay on U251 CNS, 67%; in the assay on PC-3 prostate, -0.594% (active). Further, the growth with SK-MEL-5 melanoma is 64.8%; with UACC-62 melanoma it was 65.6%; with LOX IMVI melanoma it was 88.7%; with SK-MEL-28 melanoma, 76.4%; in the assay with SK-MEL-2 melanoma it was 88.9%; in the assay with SN12C renal it was 72.5%. Moreover, the growth was 36.8% with UO-31 renal; 116% in the assay on TK-10 renal; 58.7% with ACHN renal; 37.6% in the assay with CAKI-1 renal; 26.1% in the assay with A498 renal; 7.99% (active) in the assay with MOLT-4 leukemia.

As for `O=C(O)c1ccc(-n2c(=O)c3ccccc3c3ccccc3c2=O)cc1`, the growth in the assay with HCT-15 colon was 104%; in the assay with HT29 colon it was 98.5%; in the assay on SNB-75 CNS, 92.9%; in the assay on SNB-19 CNS, 104%; in the assay with U251 CNS it was 102%; in the assay on PC-3 prostate it was 98.9%. In addition, the growth in the assay on SK-MEL-5 melanoma was 104%; in the assay on UACC-62 melanoma, 105%; with LOX IMVI melanoma, 103%; with SK-MEL-28 melanoma, 113%; in the assay with SK-MEL-2 melanoma, 93%; with SN12C renal, 107%. Further, the growth in the assay with UO-31 renal was 74.8%; in the assay with TK-10 renal it was 97.9%; in the assay with ACHN renal, 103%; in the assay on CAKI-1 renal it was 101%; with A498 renal it was 118%; in the assay on CCRF-CEM leukemia, 104%. Further, in the assay on MOLT-4 leukemia, the growth is 92.8%.
